Shown is part of a subset that was picked to be rich in hits.
FECH block – human FECH heme synthesis enzyme inhibition; P22830; 20,000 compounds, 3.3% hits; purified FECH, Ni-mesoporphyrin absorbance 550 nm; calls only at 10 µM (by protocol);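 active = enzyme reaction rate more than 3 SD below the solvent-only control wells on the same plate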;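 note: lower slope than DMSO wells means FECH inhibition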
Target sequence (P22830 whole entry, looked up): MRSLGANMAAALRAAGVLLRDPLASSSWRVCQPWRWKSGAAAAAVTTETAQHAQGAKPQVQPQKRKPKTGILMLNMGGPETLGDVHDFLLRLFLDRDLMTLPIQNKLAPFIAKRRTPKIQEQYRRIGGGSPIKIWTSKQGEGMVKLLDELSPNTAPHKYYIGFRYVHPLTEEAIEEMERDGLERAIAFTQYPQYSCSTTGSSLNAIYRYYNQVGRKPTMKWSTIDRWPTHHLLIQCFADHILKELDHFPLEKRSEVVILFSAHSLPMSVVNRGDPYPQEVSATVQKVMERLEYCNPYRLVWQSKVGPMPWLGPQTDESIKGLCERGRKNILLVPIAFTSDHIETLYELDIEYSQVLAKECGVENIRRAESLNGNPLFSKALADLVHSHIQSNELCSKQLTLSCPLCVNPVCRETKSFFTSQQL
Starred values were filed as active, the others as inactive; i = inactive; + = active, no number.

SMILES	FECH block
O=C1CC2(CCN(CCc3ccccc3)CC2)CN1	+
Cc1ccccc1NCc1nc2nc3c(c(=O)n2[nH]1)CCC3	+
CCc1c(C)nc2ncnn2c1Sc1ccc(NS(=O)(=O)c2cc(Cl)ccc2OC)cc1	+
Cc1ccc(-n2ncc3c(-n4nc(C)cc4NC(=O)C4CCCC4)ncnc32)c(C)c1	+
CCN1C(SCC(=O)Nc2ccc(F)c(Cl)c2)=NS(=O)(=O)c2ccccc21	+
CCC1=C(c2ccc(OC)cc2)S(=O)(=O)N(CC(=O)NC(C)(C)C)C1=O	i
COc1ccc(OC)c(Nc2c(-c3ccc4c(c3)CCCC4)c(=O)c2=O)c1	i
CC(C)CN1CC(C(=O)N2CCC(Nc3ncccn3)CC2)CC1=O (configuration not stated)	i
CC(=O)c1cccc(NC(=O)Cn2c(C(=O)OC(C)C)cc3ccsc32)c1	i
COc1ccccc1NC(=O)CN1CCCN(Cc2ccc(Cl)cc2)S1(=O)=O	i
COc1cccc(S(=O)(=O)N2CCN(Cc3nc4cccnc4n3-c3ccccc3)CC2)c1	i
Cc1cc(N2CCCC2)nc(N2CCN(S(=O)(=O)c3ccccc3)CC2)n1	i
C#CCN(CC=C)C(=O)c1cccc(NC(=O)C2CCCC2)c1	i
CCn1c(=O)n(CCOc2ccccc2)c(=O)c2cnc(-c3ccc(Cl)cc3)nc21	i
C/C=C/Cc1nnc(C(=O)N2CCCC(CO)(CC(C)C)C2)o1 (configuration not stated)	i
O=C(CN1CCN(Cc2ccccc2Cl)S1(=O)=O)Nc1ccc(F)cc1	i
CC(=O)Nc1ccc(S(=O)(=O)N2CCN(c3nc(C)cc(N4CCCCC4)n3)CC2)cc1	+
Cc1ccc(C)c(NC(=O)CN2CCCN(Cc3cccc(F)c3)S2(=O)=O)c1	i
CC(C)CCNC(=O)c1nc[nH]c1C(=O)NCc1cccc(C(F)(F)F)c1	i
CCc1c(C)nc2ncnn2c1Sc1ccc(NC(=O)Nc2cccc(C(=O)OC)c2)cc1	i
Cc1ccc(C(=O)Nc2nc3n(n2)C(c2ccc(F)cc2)C=C(c2ccccc2)N3)cc1 (configuration not stated)	i
CCN(CC)S(=O)(=O)c1ccc2c(c1)nc(CN1CCN(S(=O)(=O)N(C)C)CC1)n2C	i
C=CCn1c(C(C)OC(C)C)n[nH]c1=O (configuration not stated)	i
Cc1ccc(CN2CCN(CC(=O)Nc3cc(C)cc(C)c3)S2(=O)=O)cc1	i
Cc1cc(NC(=O)c2ccc(Cl)cc2)n(-c2ncnc3c2cnn3-c2ccc(F)cc2)n1	i
SMILES	FECH block
Cc1ncsc1CCCNC(=O)CC(=O)Nc1cccc(Cl)c1C	i
COCCN(Cc1ccccn1)C(=O)c1cccc(-c2ccc(O)cc2)c1	i
CC(C)CC1(CO)CCCN(C(=O)CCC(=O)NC2CCCC2)C1 (configuration not stated)	i
CCn1c(CNS(=O)(=O)c2ccc(C3CCCCC3)cc2)nc2cccnc21	i
CC(C)NC(=O)c1nc[nH]c1C(=O)NCC1CC1	i
Cc1cc2c(cc1CN1CCc3[nH]cnc3C1c1ccsc1)OCO2 (configuration not stated)	i
COc1ccc(N2C(=O)CCS2(=O)=O)cc1S(=O)(=O)Nc1ccc(OC(C)C)cc1	i
CCCC(C)CN1CCC(n2cc(-c3ccccc3)nn2)CC1 (configuration not stated)	i
CC(C)OCCCNc1nc(Nc2ccc(Cl)cc2)c2cnn(-c3ccccc3)c2n1	+
CCOC(=O)Cn1c(=O)n(-c2ccc(F)cc2)c2nc(-c3ccc(OC)cc3)nc(C(N)=O)c21	i
CC(=O)NCCc1cn(-c2ccc3c(c2)CCCN3C(C)=O)cn1	i
COc1ccccc1C(=O)Nc1cccc(OCc2cc(=O)n3cc(Cl)ccc3n2)c1	+
CCc1c(C)nc2ncnn2c1Sc1ccc(NC(=O)Nc2cccc(C)c2)cc1	i
CC(C)C(=O)Nc1nc2n(n1)C(c1ccccc1Cl)C=C(c1ccc(Cl)cc1)N2 (configuration not stated)	i
CN(Cc1ccn[nH]1)C(=O)CCC(=O)NC1CCCC1	i
CCCc1c(C)nc2ncnn2c1Sc1ccc(NC(=O)c2cccc(OC)c2)cc1	i
Cc1c(Cl)cccc1NCc1cc(=O)n2[nH]c(NCc3ccc(F)cc3)nc2n1	i
Cc1ccc(NC(=O)CN2CCN(Cc3ccccc3)S2(=O)=O)cc1C	i
Cc1ccc(S(=O)(=O)N2CCC(CC(=O)NCC3CCCO3)CC2)cc1 (configuration not stated)	i
O=C(Nc1nc2n(n1)C(c1c(F)cccc1Cl)C=C(c1ccccc1)N2)c1ccccc1 (configuration not stated)	+
CCC1CN(C(=O)c2ccccc2Cl)CCC(=O)N1Cc1ccccc1 (configuration not stated)	i
NS(=O)(=O)c1ccc(NC(=O)CN2C(=O)c3ccccc3S2(=O)=O)cc1	i
Cc1ccccc1-c1nc2nc(CNc3ccccc3)cc(=O)n2[nH]1	+
Cc1cc(Cl)ccc1Nc1c(-c2ccc3c(c2)CCCC3)c(=O)c1=O	i
O=c1[nH]nc(CCn2cccn2)n1-c1cccc(Br)c1	i
Cc1ccc(C)c(NC(=O)CN2CCN(Cc3ccccc3C)S2(=O)=O)c1	i
COc1ccccc1NC(=O)CN1CCN(Cc2ccccc2Cl)S1(=O)=O	i
Cc1ccccc1Nc1nc(NCCCO)nc2c1cnn2-c1ccccc1	i
CC(C)c1ccc2c(c1)-c1ccccc1S(=O)(=O)N2CC(=O)NCCCN1CCOCC1	i
COc1cc2c(cc1-c1nccn1-c1ccc3nc(CO)[nH]c3c1)CCC2	i

Screening results as filed in PubChem BioAssay.
